# Source: PMC8384837, “Expanding the binding specificity for RNA recognition by a PUF domain”
# Positions count from the first letter of the chain named.
# Experiments:
# Assay in all cases: yeast three-hybrid, YBZ-1, SC-Leu-His + 0.5 mM 3-AT, 4 days
# Details in all cases: tags: N-Gal4 AD-HA kept; label: inside an RPR1-promoter hybrid RNA with tandem MS2 sites; ssRNA
# PUM1 PUF domain R5-IYM = PUM1 PUF domain R5-IYM (Homo sapiens, UniProt Q14671 828-1176, C1007I;R1008Y;Q1011M)
# Outline: (§1)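 Pumilio-1 PUF domain libraries, randomized at the three base-contacting residues of each repeat, were co-expressed with matching RNA elements from a centromeric plasmid in strain YBZ-1, which carries a LexA–MS2 coat fusion and a HIS3 reporter. Transformants grew for four days on SC-Leu (input) or on SC-Leu-His + 0.5 mM 3-AT (selection), and the repeat regions were PCR-amplified and Illumina-sequenced. The interaction score is the log change in variant frequency from input to selection. That logarithm is base 2, with a pseudocount of 1 where a variant was absent.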
# PUM1 PUF domain R6-SHR = target: T1, PUM1 PUF domain R6-SHR (Homo sapiens, UniProt Q14671 828-1176, N1043S;Y1044H;Q1047R)
# T1 sequence: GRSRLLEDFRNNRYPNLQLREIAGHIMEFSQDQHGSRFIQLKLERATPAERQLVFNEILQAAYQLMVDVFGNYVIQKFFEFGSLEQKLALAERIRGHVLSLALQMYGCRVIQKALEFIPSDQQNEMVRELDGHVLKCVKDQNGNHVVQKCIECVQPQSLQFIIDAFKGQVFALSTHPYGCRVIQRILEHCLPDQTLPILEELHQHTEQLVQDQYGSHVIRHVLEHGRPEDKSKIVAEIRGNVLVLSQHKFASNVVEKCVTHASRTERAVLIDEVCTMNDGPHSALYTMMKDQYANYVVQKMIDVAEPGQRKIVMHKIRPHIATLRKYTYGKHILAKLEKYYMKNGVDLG
# Outline: as §1
# PUM1 PUF domain R3-VRG = PUM1 PUF domain R3-VRG (Homo sapiens, UniProt Q14671 828-1176, C935V;Q939G)
# Outline: as §1
# PUM1 PUF domain R3-DFV = PUM1 PUF domain R3-DFV (Homo sapiens, UniProt Q14671 828-1176, C935D;R936F;Q939V)
# Outline: as §1
# PUM1 PUF domain R3-SCY = PUM1 PUF domain R3-SCY (Homo sapiens, UniProt Q14671 828-1176, C935S;R936C;Q939Y)
# Outline: as §1
# PUM1 PUF domain R6-DYQ = target: T2, PUM1 PUF domain R6-DYQ (Homo sapiens, UniProt Q14671 828-1176, N1043D)
# T2 sequence: T1 sequence with S216D, H217Y, R220Q
# Outline: as §1
# PUM1 PUF domain R6-VYR = target: T3, PUM1 PUF domain R6-VYR (Homo sapiens, UniProt Q14671 828-1176, N1043V;Q1047R)
# T3 sequence: T1 sequence with S216V, H217Y
# Outline: as §1
# PUM1 PUF domain R8-RRN = PUM1 PUF domain R8-RRN (Homo sapiens, UniProt Q14671 828-1176, N1122R;Y1123R;Q1126N)
# Outline: as §1
# PUM1 PUF domain R5-VHL = PUM1 PUF domain R5-VHL (Homo sapiens, UniProt Q14671 828-1176, C1007V;R1008H;Q1011L)
# Outline: as §1
# PUM1 PUF domain R5-GFM = PUM1 PUF domain R5-GFM (Homo sapiens, UniProt Q14671 828-1176, C1007G;R1008F;Q1011M)
# Outline: as §1
# PUM1 PUF domain R3-FRW = PUM1 PUF domain R3-FRW (Homo sapiens, UniProt Q14671 828-1176, C935F;Q939W)
# Outline: as §1
# PUM1 PUF domain R7-GNR = PUM1 PUF domain R7-GNR (Homo sapiens, UniProt Q14671 828-1176, S1079G;E1083R)
# Outline: as §1
# PUM1 PUF domain R5-RGC = PUM1 PUF domain R5-RGC (Homo sapiens, UniProt Q14671 828-1176, C1007R;R1008G;Q1011C)
# Outline: as §1
# PUM1 PUF domain R5-RSP = PUM1 PUF domain R5-RSP (Homo sapiens, UniProt Q14671 828-1176, C1007R;R1008S;Q1011P)
# Outline: as §1
# PUM1 PUF domain R1-KSL = PUM1 PUF domain R1-KSL (Homo sapiens, UniProt Q14671 828-1176, S863K;R864S;Q867L)
# Outline: as §1
# PUM1 PUF domain R3-QPS = PUM1 PUF domain R3-QPS (Homo sapiens, UniProt Q14671 828-1176, C935Q;R936P;Q939S)
# Outline: as §1
# PUM1 PUF domain R4-GNV = PUM1 PUF domain R4-GNV (Homo sapiens, UniProt Q14671 828-1176, N971G;H972N;Q975V)
# Outline: as §1
# PUM1 PUF domain R4-QGG = PUM1 PUF domain R4-QGG (Homo sapiens, UniProt Q14671 828-1176, N971Q;H972G;Q975G)
# Outline: as §1
# Chain of PUM1 PUF domain R4-GNV (Q14671 828-1176 N971G/H972N/Q975V): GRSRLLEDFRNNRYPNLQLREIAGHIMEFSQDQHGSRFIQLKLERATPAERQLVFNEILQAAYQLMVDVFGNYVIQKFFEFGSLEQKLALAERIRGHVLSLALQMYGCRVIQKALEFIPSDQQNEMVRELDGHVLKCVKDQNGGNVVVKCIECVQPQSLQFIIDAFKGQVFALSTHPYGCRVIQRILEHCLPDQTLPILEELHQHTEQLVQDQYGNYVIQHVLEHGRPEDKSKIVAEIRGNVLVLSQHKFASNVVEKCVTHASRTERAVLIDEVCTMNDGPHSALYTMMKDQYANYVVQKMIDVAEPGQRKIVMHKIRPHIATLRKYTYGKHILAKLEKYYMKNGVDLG
# Chain of PUM1 PUF domain R4-QGG (Q14671 828-1176 N971Q/H972G/Q975G): as the sequence (Q14671 828-1176 N971G/H972N/Q975V) above, with G144Q, N145G, V148G counted along it
# Chain of PUM1 PUF domain R5-GFM (Q14671 828-1176 C1007G/R1008F/Q1011M): as the sequence (Q14671 828-1176 N971G/H972N/Q975V) above, with G144N, N145H, V148Q, C180G, R181F, Q184M counted along it
# Chain of PUM1 PUF domain R1-KSL (Q14671 828-1176 S863K/R864S/Q867L): as the sequence (Q14671 828-1176 N971G/H972N/Q975V) above, with S36K, R37S, Q40L, G144N, N145H, V148Q counted along it
# Chain of PUM1 PUF domain R3-FRW (Q14671 828-1176 C935F/Q939W): as the sequence (Q14671 828-1176 N971G/H972N/Q975V) above, with C108F, Q112W, G144N, N145H, V148Q counted along it
# Chain of PUM1 PUF domain R5-VHL (Q14671 828-1176 C1007V/R1008H/Q1011L): as the sequence (Q14671 828-1176 N971G/H972N/Q975V) above, with G144N, N145H, V148Q, C180V, R181H, Q184L counted along it
# Chain of PUM1 PUF domain R3-QPS (Q14671 828-1176 C935Q/R936P/Q939S): as the sequence (Q14671 828-1176 N971G/H972N/Q975V) above, with C108Q, R109P, Q112S, G144N, N145H, V148Q counted along it
# Chain of PUM1 PUF domain R8-RRN (Q14671 828-1176 N1122R/Y1123R/Q1126N): as the sequence (Q14671 828-1176 N971G/H972N/Q975V) above, with G144N, N145H, V148Q, N295R, Y296R, Q299N counted along it
sequence,measurement,setting,value
GGCUAGAACUAGUGGAUCCCCCGGCGCCCGGCGGCUCGAGCCCGGGUAAGUGUAAAUAGUCUGCAUGCCGCCGGGCGCCAUGCCUGCAGGUCGACUCUAGAAAACAUG,binding signal,PUM1 PUF domain R5-IYM,3.85 log2 enrichment (interaction score)
same,binding signal,PUM1 PUF domain R6-SHR,4.81 log2 enrichment (interaction score)
same,binding signal,PUM1 PUF domain R3-VRG,3.39 log2 enrichment (interaction score)
same,binding signal,PUM1 PUF domain R3-DFV,5.54 log2 enrichment (interaction score)
same,binding signal,PUM1 PUF domain R3-SCY,3.56 log2 enrichment (interaction score)
same,binding signal,PUM1 PUF domain R6-DYQ,6.54 log2 enrichment (interaction score)
same,binding signal,PUM1 PUF domain R6-VYR,2.97 log2 enrichment (interaction score)
same,binding signal,PUM1 PUF domain R8-RRN,2.81 log2 enrichment (interaction score)
same,binding signal,PUM1 PUF domain R5-VHL,2.67 log2 enrichment (interaction score)
same,binding signal,PUM1 PUF domain R5-GFM,2.5 log2 enrichment (interaction score)
GGCUAGAACUAGUGGAUCCCCCGGCGCCCGGCGGCUCGAGCCCGGGUAAGUGCAAAUAGUCUGCAUGCCGCCGGGCGCCAUGCCUGCAGGUCGACUCUAGAAAACAUG,binding signal,PUM1 PUF domain R6-SHR,5.39 log2 enrichment (interaction score)
GGCUAGAACUAGUGGAUCCCCCGGCGCCCGGCGGCUCGAGCCCGGGUAAGUGUAAGUAGUCUGCAUGCCGCCGGGCGCCAUGCCUGCAGGUCGACUCUAGAAAACAUG,binding signal,PUM1 PUF domain R3-VRG,0.46 log2 enrichment (interaction score)
same,binding signal,PUM1 PUF domain R3-FRW,4.16 log2 enrichment (interaction score)
GGCUAGAACUAGUGGAUCCCCCGGCGCCCGGCGGCUCGAGCCCGGGUAAGUUUAAAUAGUCUGCAUGCCGCCGGGCGCCAUGCCUGCAGGUCGACUCUAGAAAACAUG,binding signal,PUM1 PUF domain R7-GNR,2.05 log2 enrichment (interaction score)
GGCUAGAACUAGUGGAUCCCCCGGCGCCCGGCGGCUCGAGCCCGGGUAAGUGUCAAUAGUCUGCAUGCCGCCGGGCGCCAUGCCUGCAGGUCGACUCUAGAAAACAUG,binding signal,PUM1 PUF domain R5-RGC,1.32 log2 enrichment (interaction score)
same,binding signal,PUM1 PUF domain R5-RSP,2.36 log2 enrichment (interaction score)
GGCUAGAACUAGUGGAUCCCCCGGCGCCCGGCGGCUCGAGCCCGGGUAAGUGUUAAUAGUCUGCAUGCCGCCGGGCGCCAUGCCUGCAGGUCGACUCUAGAAAACAUG,binding signal,PUM1 PUF domain R5-RGC,3.22 log2 enrichment (interaction score)
same,binding signal,PUM1 PUF domain R5-RSP,1.1 log2 enrichment (interaction score)
GGCUAGAACUAGUGGAUCCCCCGGCGCCCGGCGGCUCGAGCCCGGGUAAGUGAAAAUAGUCUGCAUGCCGCCGGGCGCCAUGCCUGCAGGUCGACUCUAGAAAACAUG,binding signal,PUM1 PUF domain R6-VYR,6.09 log2 enrichment (interaction score)
GGCUAGAACUAGUGGAUCCCCCGGCGCCCGGCGGCUCGAGCCCGGGUAAGUGUAAAUCGUCUGCAUGCCGCCGGGCGCCAUGCCUGCAGGUCGACUCUAGAAAACAUG,binding signal,PUM1 PUF domain R1-KSL,2.8 log2 enrichment (interaction score)
GGCUAGAACUAGUGGAUCCCCCGGCGCCCGGCGGCUCGAGCCCGGGUAAGUGUAAUUAGUCUGCAUGCCGCCGGGCGCCAUGCCUGCAGGUCGACUCUAGAAAACAUG,binding signal,PUM1 PUF domain R3-QPS,3.41 log2 enrichment (interaction score)
GGCUAGAACUAGUGGAUCCCCCGGCGCCCGGCGGCUCGAGCCCGGGUAAGUGUACAUAGUCUGCAUGCCGCCGGGCGCCAUGCCUGCAGGUCGACUCUAGAAAACAUG,binding signal,PUM1 PUF domain R4-GNV,1.41 log2 enrichment (interaction score)
same,binding signal,PUM1 PUF domain R4-QGG,1.65 log2 enrichment (interaction score)
GGCUAGAACUAGUGGAUCCCCCGGCGCCCGGCGGCUCGAGCCCGGGUAAGUGUAUAUAGUCUGCAUGCCGCCGGGCGCCAUGCCUGCAGGUCGACUCUAGAAAACAUG,binding signal,PUM1 PUF domain R4-GNV,2.92 log2 enrichment (interaction score)
same,binding signal,PUM1 PUF domain R4-QGG,2.98 log2 enrichment (interaction score)
GGCUAGAACUAGUGGAUCCCCCGGCGCCCGGCGGCUCGAGCCCGGGUAAGUGUGAAUAGUCUGCAUGCCGCCGGGCGCCAUGCCUGCAGGUCGACUCUAGAAAACAUG,binding signal,PUM1 PUF domain R5-GFM,2.5 log2 enrichment (interaction score)
